The target of assay [1] is Aldehyde dehydrogenase, mitochondrial (Homo sapiens) (UniProt P05091). Briefly: qHTS for Inhibitors of the Aldehyde Dehydrogenase Family (ALDH2) Primary screen (AID 2061308). Also: nearly all actives have a fitted effect of over 55% in size. In general terms: Quantitative high-throughput screening tests each substance at several concentrations.
Assay [2] deals with Retinaldehyde dehydrogenase 3 (Homo sapiens) (UniProt P47895). Briefly: qHTS for Inhibitors of the Aldehyde Dehydrogenase Family (ALDH1A3) Primary screen (AID 2061315).

Records with an inconclusive call do not appear. A call without a number means that no potency is given here. The source made the active and inactive calls. Calls follow the shape of the dose curve; as a rule, active = well fitted curve in the direction sought with a large enough effect; inconclusive = small, poorly fitted or top-dose-only effect, or another doubt; inactive = no such curve, though single readings can be large; an effect the other way counts as inactive or inconclusive.

`Cc1ccc(C2N=C(Nc3nc4ccccc4o3)NC3=C2C(=O)CCC3)cc1` (centres undefined): the Potency result in assay [1] and in assay [2] was “inactive” each time.

On to `COc1cc2nc(N3CCN(C)CC3)nc(NCCN(C)C)c2cc1OC`, for which the Potency result in assay [1] and in assay [2] was “inactive” each time.

`Cc1ccc(S(=O)(=O)Nc2ccc(OC(F)(F)F)cc2C(=O)Nc2nc(-c3ccccc3)cs2)cc1`: the Potency entry in assay [1] and in assay [2] was “inactive” in each case.

Turning to `O=C(OCC#CCSc1nnc(-c2cccc3ccccc23)o1)c1sc2ccccc2c1Cl`, the Potency result in assay [1] and in assay [2] was “inactive” throughout.

Take `FC(F)(F)c1cc(-c2ccc(CNc3nc(C4CCCC4)nc4ccccc34)cc2)ccn1`: the Potency entry in assay [1] and in assay [2] was “inactive” in each case.

As to `COC(=O)C1CCc2sc(NC(=O)Cc3ccccc3)c(C(=O)Nc3ccc(Cl)cc3)c21` (centres undefined), the Potency entry in assay [1] and in assay [2] was “inactive” each time.

Consider `Cc1ccc(NS(=O)(=O)c2cccc(Cl)c2)cc1C`, for which the Potency result in assay [1] and in assay [2] was “inactive” in each case.

Take `NC(=O)c1ccccc1-c1noc(-c2ccccc2F)n1`: the Potency result in assay [1] and in assay [2] was “inactive” each time.

Turning to `FC(F)(F)c1ccccc1-c1nc(NCC23CC4CC(CC(C4)C2)C3)c2ccccc2n1`, the Potency result in assay [1] and in assay [2] was “inactive” in each case.

As for `O=C1CCCC2=C1C(c1[nH]ncc1Cl)NC(=NCCc1ccccc1)N2` (centres undefined), the Potency result in assay [1] and in assay [2] was “inactive” throughout.

For the molecule `c1nc(NCc2ccoc2)c2cc(-c3ccc4c(c3)OCO4)ccc2n1`, the Potency result in assay [1] and in assay [2] was “inactive” each time.

Regarding `Cc1ccc(S(=O)(=O)Nc2ccccc2C(=O)Nc2nccs2)cc1`, the Potency result in assay [1] and in assay [2] was “inactive” each time.

As to `CCCCNc1nc(C)nc2c1nc(-c1ccccc1)n2CCN1CCCCC1`, the Potency result in assay [1] and in assay [2] was “inactive” each time.

With `CCCn1c(-c2ccc(F)cc2)nc2c(NCCCCN(C)C)nc(C)nc21`, the Potency result in assay [1] and in assay [2] was “inactive” throughout.

Regarding `O=C(Nc1ccccc1)Nc1ccccc1`, the Potency result in assay [1] and in assay [2] was “inactive” in each case.

Consider `CS(=O)(=O)c1ccc(C(=O)OCC#CCSc2nnc(-c3cccc4ccccc34)o2)cc1`, for which the Potency entry in assay [1] and in assay [2] was “inactive” in each case.

Consider `CC(=O)Nc1sc2c(c1C#N)CCN(C(C)C)C2`, for which the Potency entry in assay [1] and in assay [2] was “inactive” in each case.

As to `FC(F)(F)c1cccc(N2CCN(C(=S)Nc3ncnc4ccccc34)CC2)c1`, the Potency entry in assay [1] and in assay [2] was “inactive” each time.

On to `CN(c1cccc2cccnc12)S(=O)(=O)c1ccccc1`, for which the Potency entry in assay [1] and in assay [2] was “inactive” throughout.

As for `O=C(NCc1ccccc1)Nc1nnc(-c2ccncc2)s1`, the Potency result in assay [1] and in assay [2] was “inactive” each time.

Regarding `Cc1cccc(S(=O)(=O)N2CCN(S(=O)(=O)c3ccc4c(c3)OCCO4)CC2)c1`, the Potency entry in assay [1] and in assay [2] was “inactive” throughout.

In the case of `Cc1csc(CNc2ncnc3ccc(-c4ccc5c(c4)OCCO5)cc23)c1`, the Potency result in assay [1] and in assay [2] was “inactive” in each case.

For `Cc1cccc(CNc2ncnc3ccc(-c4ccc5c(c4)OCO5)cc23)c1`, the Potency result in assay [1] and in assay [2] was “inactive” throughout.

As for `O=C1CCCC2=C1C(c1[nH]ncc1Br)N=C(Nc1nc3ccccc3o1)N2` (centres undefined), the Potency entry in assay [1] and in assay [2] was “inactive” each time.

As for `CCCC1CCC(C(=O)Nc2ccc(S(=O)(=O)Nc3nccs3)cc2)CC1` (centres undefined), the Potency result in assay [1] and in assay [2] was “inactive” in each case.

Regarding `CCOc1ccc(CCN(C)C(=O)c2cc3sccc3n2Cc2ccccc2)cc1OCC`, the Potency result in assay [1] and in assay [2] was “inactive” each time.

For the molecule `Cc1ccc(OCCn2c(CCNC(=O)c3ccc(C#N)cc3)nc3ccccc32)cc1`, the Potency result in assay [1] and in assay [2] was “inactive” each time.

With `Cc1cc2c(s1)c1cnn(Cc3cc(OC(F)(F)F)ccc3F)c(=O)c1n2C`, the Potency result in assay [1] and in assay [2] was “inactive” in each case.

Consider `Cc1ccc(NS(=O)(=O)c2cc3c(cc2Br)NC(=O)CO3)cc1C`, for which the Potency entry in assay [1] and in assay [2] was “inactive” each time.

As for `Cc1cc(N[S+](=O)([O-])c2cc3c(cc2Cl)NC(=O)CO3)ccc1Br`, the Potency result in assay [1] and in assay [2] was “inactive” each time.

`Clc1ccc(-c2nc3ccccc3s2)cc1`: the Potency entry in assay [1] and in assay [2] was “inactive” in each case.

`O=C(Nc1nc(-c2ccccc2)cs1)c1ccccc1[N+](=O)[O-]`: the Potency result in assay [1] and in assay [2] was “inactive” each time.

With `C=CCNc1oc(-c2cccc3ccccc23)nc1C#N`, the Potency entry in assay [1] and in assay [2] was “inactive” in each case.

Turning to `CNc1oc(-c2ccc(F)cc2)nc1C#N`, the Potency result in assay [1] and in assay [2] was “inactive” throughout.

Regarding `CCN(CC)CCCCn1c(-c2ccccc2)nc2c(Nc3ccccc3)nc(C)nc21`, the Potency result in assay [1] and in assay [2] was “inactive” each time.

Take `Cc1ccnc(NC(=S)NC2CCCN(c3cccc(C(F)(F)F)c3)C2)c1` (centres undefined): the Potency entry in assay [1] and in assay [2] was “inactive” throughout.

As to `Cc1cc2c(s1)c1cnn(Cc3ccccc3C)c(=O)c1n2C`, the Potency result in assay [1] and in assay [2] was “inactive” throughout.

Values taken from PubChem BioAssay (NCATS).
